CYP2C19 act = human CYP2C19 activators, primary screen, biochemical, luminescence. recombinant CYP2C19, luciferin-H EGE luminescence; hits give high values; 0 = fully inhibited enzyme, 1 = untreated enzyme. AID 1025, 2008. activation factor at 5 µM. 96,000 tested, under 10 active. Cytochrome P450 2C19 (Homo sapiens), P33261;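 active = activation factor of at least 2 at 5 µM in the primary screen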;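 note: 0 = wells with 2.5 mM tranylcypromine and 1 = vehicle-only wells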
CYP2C19 inhib = blockers of cytochrome P450 2C19 activity – biochemical, luminescence, ADME assay, primary screen; CYP2C19 Supersomes, luciferin-H EGE luminescence, 30 min; inhibition, % at 5 µM; hit rate 21% among 96,000; AID 778, 2007;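 active = CYP2C19 inhibition above a set limit at 5 µM in the primary screen, cut at about 50% in these data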;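 note: plate controls were negative control wells for no effect and 2.5 mM tranylcypromine positive control for full effect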
CYP2C9 activ = human CYP2C9 activators, primary screen, biochemical, luminescence. Cytochrome P450 2C9 (Homo sapiens), P11712. recombinant CYP2C9, luciferin-H conversion; hits give high values; factor 1 = untreated enzyme, 0 = blocked. activation factor at 5 µM. hit rate 1.4% among 96,000;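 active = activation factor of 2 or more for CYP2C9 at a 5 µM dose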;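 note: 0 = sulfaphenazole-blocked wells and 1 = vehicle-only wells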
Cav3 T inh = Cav3.2 calcium influx blockers – cell-based, Fluo-4 calcium fluorescence, FDSS, MLSMR library, primary screen | B-score at 10 µM | Voltage-dependent T-type calcium channel subunit alpha-1H (Homo sapiens), O95180 | Cav3.2-expressing cells; hits give low values | AID 449739, 2010 | hit rate 4% among 100,000;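 active = single-dose well whose peak fluorescence ratio is a statistical outlier from its plate by either plate-standardised score or position-corrected B-score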
Target sequence (O95180 whole entry, looked up): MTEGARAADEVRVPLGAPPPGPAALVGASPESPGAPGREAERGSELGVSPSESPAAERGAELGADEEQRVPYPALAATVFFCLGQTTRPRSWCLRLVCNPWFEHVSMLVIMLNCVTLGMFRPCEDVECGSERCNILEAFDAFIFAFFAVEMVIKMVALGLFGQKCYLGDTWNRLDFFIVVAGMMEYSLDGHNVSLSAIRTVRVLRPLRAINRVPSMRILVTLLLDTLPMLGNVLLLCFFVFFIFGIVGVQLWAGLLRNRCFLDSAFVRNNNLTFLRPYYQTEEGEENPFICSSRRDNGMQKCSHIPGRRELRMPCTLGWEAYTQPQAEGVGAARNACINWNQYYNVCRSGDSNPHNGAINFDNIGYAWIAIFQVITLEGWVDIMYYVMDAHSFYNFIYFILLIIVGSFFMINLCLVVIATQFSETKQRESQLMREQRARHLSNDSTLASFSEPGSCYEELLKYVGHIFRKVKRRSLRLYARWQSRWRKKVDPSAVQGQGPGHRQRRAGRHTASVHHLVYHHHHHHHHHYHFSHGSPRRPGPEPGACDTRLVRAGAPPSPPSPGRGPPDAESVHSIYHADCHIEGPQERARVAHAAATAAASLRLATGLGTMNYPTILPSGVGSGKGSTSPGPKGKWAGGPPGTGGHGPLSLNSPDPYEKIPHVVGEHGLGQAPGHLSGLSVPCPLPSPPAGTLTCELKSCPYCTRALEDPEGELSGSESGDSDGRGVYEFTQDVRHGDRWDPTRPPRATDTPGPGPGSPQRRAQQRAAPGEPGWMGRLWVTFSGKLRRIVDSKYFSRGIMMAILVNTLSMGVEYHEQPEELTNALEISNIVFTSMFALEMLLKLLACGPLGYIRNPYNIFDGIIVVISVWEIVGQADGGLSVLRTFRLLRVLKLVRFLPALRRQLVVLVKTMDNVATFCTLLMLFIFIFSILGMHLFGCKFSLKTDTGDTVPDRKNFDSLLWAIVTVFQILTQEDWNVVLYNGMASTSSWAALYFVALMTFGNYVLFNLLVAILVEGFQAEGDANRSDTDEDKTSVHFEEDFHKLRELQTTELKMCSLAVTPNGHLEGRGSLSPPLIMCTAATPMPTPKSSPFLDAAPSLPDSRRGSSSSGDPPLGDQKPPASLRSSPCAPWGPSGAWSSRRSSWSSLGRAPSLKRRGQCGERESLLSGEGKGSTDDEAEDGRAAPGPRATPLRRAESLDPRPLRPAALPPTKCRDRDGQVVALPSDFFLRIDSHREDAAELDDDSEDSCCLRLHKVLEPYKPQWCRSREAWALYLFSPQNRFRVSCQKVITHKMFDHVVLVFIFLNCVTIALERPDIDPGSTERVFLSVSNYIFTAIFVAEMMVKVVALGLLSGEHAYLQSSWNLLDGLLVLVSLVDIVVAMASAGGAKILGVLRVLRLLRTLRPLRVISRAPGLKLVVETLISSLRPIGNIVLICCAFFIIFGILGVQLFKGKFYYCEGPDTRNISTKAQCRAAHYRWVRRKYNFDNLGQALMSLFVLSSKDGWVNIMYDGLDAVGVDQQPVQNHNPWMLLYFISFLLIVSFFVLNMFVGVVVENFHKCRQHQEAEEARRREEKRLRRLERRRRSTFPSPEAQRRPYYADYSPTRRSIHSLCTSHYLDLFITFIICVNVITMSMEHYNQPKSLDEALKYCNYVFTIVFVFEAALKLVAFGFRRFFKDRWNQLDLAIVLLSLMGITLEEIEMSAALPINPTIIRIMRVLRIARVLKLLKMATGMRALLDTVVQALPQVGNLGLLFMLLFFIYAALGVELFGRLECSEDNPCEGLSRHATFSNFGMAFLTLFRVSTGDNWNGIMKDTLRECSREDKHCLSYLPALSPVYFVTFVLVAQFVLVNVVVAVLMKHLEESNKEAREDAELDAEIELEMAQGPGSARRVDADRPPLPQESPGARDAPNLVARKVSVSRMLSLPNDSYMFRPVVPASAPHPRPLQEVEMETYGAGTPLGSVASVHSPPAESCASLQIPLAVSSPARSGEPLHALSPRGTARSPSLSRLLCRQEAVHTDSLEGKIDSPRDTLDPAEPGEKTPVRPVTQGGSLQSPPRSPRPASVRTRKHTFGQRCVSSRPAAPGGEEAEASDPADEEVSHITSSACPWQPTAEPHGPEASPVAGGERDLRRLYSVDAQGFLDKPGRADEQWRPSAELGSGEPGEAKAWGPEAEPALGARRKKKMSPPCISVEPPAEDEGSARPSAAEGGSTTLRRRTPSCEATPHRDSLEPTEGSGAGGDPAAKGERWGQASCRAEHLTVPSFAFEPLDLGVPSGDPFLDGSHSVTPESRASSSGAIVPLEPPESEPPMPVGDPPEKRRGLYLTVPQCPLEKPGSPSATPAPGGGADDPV
CYP2C9 inh = blockers of cytochrome P450 2C9 activity – biochemical, luminescence, ADME assay, primary screen; P11712; CYP2C9 Supersomes, luciferin-H conversion; inhibition, % at 5 µM; hit rate 20% among 96,000;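 active = blocking of liver enzyme CYP2C9 beyond about 50% at 5 µM, limit read from the data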
Active calls of the source: *; x = no result given. Most compounds without a hit are left out; they make up all but 27% or so of the library.

SMILES	CYP2C19 act	CYP2C19 inhib	CYP2C9 activ	Cav3 T inh	CYP2C9 inh
CCCCN(CCCC)S(=O)(=O)c1ccc(C(=O)Nc2nnc(CSC)o2)cc1	1.1	-11	0.9	-3.1*	5
Cc1ccc(C)c(S(=O)(=O)NC(C)C(=O)Nc2ccc(-c3nc4ccccc4s3)cc2)c1 (stereo not given)	1	0	1	0.55	4
CCCCNC(=O)CS(=O)Cc1nc(-c2ccc(C)cc2)oc1C (stereo not given)	1.1	-7	0.8	-2.4	15
C=CCc1cccc(Cl)c1OCCON1C(=O)CCC1=O	0.4	55*	0.8	1.7	21
COc1ccc2nc(SCC(=O)Nc3c(C)cccc3C)[nH]c2c1	0.5	52*	0.2	0.2	84*
CCOc1cccc(-c2nnc3sc(C4CCCCC4)nn23)c1	0.1	94*	0.6	-3.4	43
CC(=O)COc1ccc2c3c(c(=O)oc2c1)CCCC3	0.4	64*	0.6	0.38	42
CC(=O)Oc1ccc(OC(C)=O)c(SCCCCCN2CCOCC2)c1	0.9	9	1	0.84	-4
O=C1C2C3c4ccccc4C(c4ccccc43)C2C(=O)N1/N=C/c1cccc(O)c1 (stereo not given)	0.7	33	1	-1.5	-1
O=C(CSc1nnc(-c2ccccn2)n1Cc1ccco1)c1ccccc1	1	-1	0.5	-0.33	51*
Cc1ccc2occ(CN3CCN(c4ccccc4)CC3)c(=O)c2c1	0.2	82*	0.8	-0.98	21
COC(=O)c1ccc(C(=O)OC)c(NC(=O)COC(=O)CC2CC3CCC2C3)c1 (stereo not given)	0.7	31	0.6	-1.4	38
CCCCNc1ncnc2c1cnn2-c1ccc(Cl)cc1	0.7	28	0.3	-1.2	70*
COc1ccnc(N=CNOCc2cccc(Cl)c2Cl)c1C#N	0.4	58*	0.9	0.045	8
CCCCCCc1cc2cc(C(=O)NC)c(=N)oc2cc1O	0.6	38	0.6	-9.3*	38
COc1ccc(OC)c(-c2cn(S(=O)(=O)c3ccccc3)nc2N)c1	0.8	22	0.7	-1.1	31
CC1CCCN(c2ccc(C(=O)NCC3CCCO3)cn2)C1 (stereo not given)	1	-3	1.1	0.008	-5
O=C(NC1=NCCS1)NC12CC3CC(CC(C3)C1)C2	0.8	19	0.8	0.67	15
Cn1c(=O)c(C(=O)CSc2nnc(Nc3ccccc3)s2)c(N)n(Cc2ccccc2)c1=O	1	3	0.3	0.4	72*
Cc1c(C#N)c(SCC(N)=O)nc2c1CCCC2	0.8	21	1.1	0.75	-13
O=C(Cc1ccccc1)Nc1cc(C(=O)c2ccccc2)ccc1N1CCOCC1	0.3	69*	0.1	-1.8	90*
COC(=O)c1cc2oc3ccccc3c2n1Cc1ccccn1	0.3	73*	0.5	-2.5	51*
Cc1[nH]nc2c1C(c1ccc3c(c1)OCO3)C(C#N)=C(N)O2 (stereo not given)	0.4	60*	0.4	-0.68	57*
CNC(=O)C(C)NS(=O)(=O)c1ccc(F)cc1 (stereo not given)	0.2	81*	1	-0.6	-4
O=C1CSC(c2ccncc2)N1Cc1ccco1 (stereo not given)	0.8	18	0.8	0.49	22
SMILES	CYP2C19 act	CYP2C19 inhib	CYP2C9 activ	Cav3 T inh	CYP2C9 inh
O=S(=O)(NCCc1csc(-c2cccnc2)n1)c1ccc(Cl)s1	0.2	80*	0.2	0.53	83*
CC1=C(C(=O)Nc2ccccc2)C(c2ccco2)C(C#N)=C(SCC(=O)OC(C)C)N1 (stereo not given)	0.6	43	0.6	-4.9*	45
COc1ccc(NC(=O)CSc2nnc(Cc3cccn3C)n2-c2ccc(C)cc2)cc1OC	0.9	9	0.7	-2.2	26
O=S(=O)(c1ccc(N2CCOCC2)cc1)N1CCOCC1	1.2	-19	1.3	0.61	-32
CO/N=C/NC(=O)c1ccc([N+](=O)[O-])c(CS(=O)(=O)c2ccc(Cl)cc2)c1	1	2	0.8	0.022	15
COC(=O)Cn1c(CN2CCOCC2)nc2c1c(=O)[nH]c(=O)n2C	1.2	-15	1.2	-0.32	-18
Cc1c(-c2ccccc2)nc2ccccc2c1C(=O)Oc1ccc([N+](=O)[O-])cc1	1	-1	0.8	0.38	17
CC(=O)c1c[nH]c(C(=O)NCC2CCCO2)c1 (stereo not given)	0.3	69*	0.9	0.52	11
Cn1nnnc1SCCNS(=O)(=O)c1ccccc1	0.2	78*	1	0.2	-4
CCOC(=O)N1CCN(S(=O)(=O)c2cccc3ccc(C)nc23)CC1	0.3	66*	1.7	0.32	-69
C/C=C(\C)CN1CCN(c2cc(C)ccc2C)CC1	0.2	82*	0.5	0.24	55*
Cc1nc(-c2ccccc2)sc1C1(C)CC(c2cccc(F)c2)=NO1 (stereo not given)	x	x	x	0.54	x
Cc1ccccc1NC1=NS(=O)(=O)c2ccccc21	0.8	19	0.7	0.24	28
O=C(Nc1ccc2c(c1)OCO2)Nc1ccc(Cl)cc1Cl	0.8	19	0.9	0.023	10
CC(C)C(C(=O)Nc1ccc2c(c1)OCO2)N1C(=O)c2ccccc2C1=O (stereo not given)	0.5	49	0.5	-1.8	52*
C/C(=N\NS(=O)(=O)c1ccc(C)cc1)c1cccs1	0.7	31	0.7	-0.87	33
CCOC(=O)C1=C(C)NC(=S)N(C(C)=O)C1c1ccc(Cl)cc1 (stereo not given)	x	x	x	-5.5*	x
C=CCn1c(SCC(=O)NCc2ccc3c(c2)OCO3)nc2scc(-c3ccc(F)cc3)c2c1=O	1.1	-12	1	-1.1	0
CNc1cc(-n2nc(C)cc2-c2ccccc2)ncn1	0.4	61*	0.5	1.4	48
COc1ccc(OC(=O)c2cnn(-c3ccccc3)c2C)cc1	0.8	20	0.6	-0.51	39
O=S(=O)(NC1CCCC1)c1ccc(S(=O)(=O)N2CCc3ccccc32)cc1	x	x	x	-1.6	x
COc1ccccc1CNC(=O)CSc1nc(-c2ccccc2)cn1N	0.1	93*	0.1	0.68	87*
CCOC(=O)C1CCN(C(=O)CSc2cc(=O)n(CC)c3ccccc23)CC1	0.4	60*	0.8	0.35	20
CC(C)(C)C(=O)/C=C(N)/C=C/c1ccccc1	0.7	28	0.8	-2.3	16
CCOC(=O)c1nn(-c2ccccc2)c2nc(Nc3ccccc3)cc(=O)n12	1	1	0.8	-0.0084	17
Cc1ccc(N(C(C)C(=O)Nc2ccc3c(c2)OCO3)S(C)(=O)=O)cc1 (stereo not given)	0.3	67*	0.6	0.19	43

Screening data (PubChem BioAssay)
